# High-throughput results: PubChem BioAssay, several laboratories
# TIM10 inh: TIM10 yeast growth inhibition | S. cerevisiae TIM10 strain growth, BacTiter-Glo luminescence, 24 h | inhibition, % at 10 µM | 330,000 tested, 1.4% active;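 active means inhibition of 40% or more at the single tested concentration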;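 further: wild-type TIM10 isogenic control strain grown at permissive 25 °C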
# NLRP3 yeast inh: inhibitors of NALP3 inflammasome in yeast; 330,000 tested, 0.39% active; AID 2825; Yeast reconstituted NLRP3/ASC/caspase-1, beta-gal luminescence, 24 h; inhibition, % at 10 µM;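 active means inhibition of 50% or more; inactive means inhibition below 50%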;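 further: plate controls were induced DMSO wells for no effect and uninduced yeast grown without galactose for full effect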
# tim23-1 inh: growth inhibitors of tim23-1 mutant yeast; S. cerevisiae tim23-1 growth, BacTiter-Glo luminescence, 24 h; inhibition, % at 20 µM; AID 463212; 330,000 tested, 1.3% active;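 active means growth inhibition of the mutant yeast at or above 50%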;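 further: temperature-sensitive mutant grown at 25 °C; plate controls were DMSO-treated mutant yeast for no effect and medium wells lacking yeast for full effect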
# NALP1 inh: inhibitors of NALP1 inflammasome in yeast; AID 2071; 280,000 tested, 0.61% active; inhibition, % at 10 µM; S. cerevisiae NALP1/ASC/caspase-1 growth, X-gal OD620, 72 h; in the data active means inhibition mostly above about 24%, no sharp cut-off; inactive means mostly below about 32%
# SKKanGAS inh: blocks kanamycin growth of S. pyogenes SKKanGAS strain | BacTiter-Glo, 6 h | inhibition, % at 7.5 µM | 300,000 tested, 1.3% active | AID 1662;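 active means mean replicate score, as percent of positive control median, at least 50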;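 further: strain carries kanamycin resistance gene driven by streptokinase promoter and grows in 40 µg/ml kanamycin; loss of luminescence reflects streptokinase promoter inhibition or plain growth inhibition; 0% = median of DMSO wells and 100% = positive control at its reference dose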
# tim10-1 inh: inhibits growth of tim10-1 mutant yeast; S. cerevisiae tim10-1 ts strain growth, BacTiter-Glo, 24 h; inhibition, % at 20 µM; 330,000 tested, 2.2% active; AID 463190;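 active means inhibition of at least 40%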;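 further: mutant grown at 25 °C; 0% = DMSO wells with yeast and 100% = wells holding no yeast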
# tim10-1 confirm: tim10-1 yeast growth inhibition, confirmed. shares compounds with tim10-1 inh. S. cerevisiae tim10-1 ts strain growth, BacTiter-Glo, 24 h. inhibition, % at 20 µM. 7,400 tested, 56% active. AID 463213;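 active means inhibition of yeast growth at or above a set limit in either of two repeat tests at 20 µM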;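 further: tim10-1 mutant grown at permissive 25 °C to find synthetic lethal compounds; 0% = DMSO yeast wells and 100% = medium wells without yeast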
# TIM10 conf: TIM10 yeast growth inhibition, confirmed | shares compounds with TIM10 inh | S. cerevisiae tim10 strain growth, BacTiter-Glo luminescence, 24 h | inhibition, % at 10 µM | 4,600 tested, 63% active | AID 463215;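 active means inhibition of yeast growth at or above a set limit in either of two replicates at 10 µM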;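 further: this counterscreen used the strain with wild-type TIM10; 0% = yeast with DMSO and 100% = medium wells lacking yeast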
# tim23-1 conf: tim23-1 yeast growth inhibition, confirmed. shares compounds with tim23-1 inh. S. cerevisiae tim23-1 growth, BacTiter-Glo luminescence, 24 h. inhibition, % at 20 µM. 4,400 tested, 83% active. AID 463218;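 active means inhibition above about 39% in either of two replicate wells at 20 µM, limit read from the data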;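 further: temperature-sensitive tim23-1 mutant grown at 25 °C; 0% = DMSO wells with yeast and 100% = medium wells without yeast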
# An asterisk follows results filed as active; · = not tested or not shown. In the library only some 4.9% were active in any assay of this set; here they are far more common.
SMILES,TIM10 inh,NLRP3 yeast inh,tim23-1 inh,NALP1 inh,SKKanGAS inh,tim10-1 inh,tim10-1 confirm,TIM10 conf,tim23-1 conf
O=C1C(=O)N(c2ccccn2)C(c2cccc([N+](=O)[O-])c2)/C1=C(/O)c1ccc(Br)cc1 (configuration not stated),-7,10,12,0,16,16,·,·,·
Fc1ccc(NC(=S)Nc2ccc(F)c(Cl)c2)cc1Cl,53*,10,72*,6,64*,71*,61*,-15,65*
CC(C)COc1cccc(-c2cc(C(=O)N/N=C/c3ccncc3)c3ccccc3n2)c1,27,-18,30,23,·,26,·,·,·
CC(C)[C@@H](CO)N(C)S(=O)(=O)c1ccccc1Br,-4,·,32,·,·,16,·,·,·
O=C(Nc1ccc(Oc2cccnc2)cc1)C1CCN(Cc2ccc(F)cc2)CC1,0,25,4,15,-9,29,·,·,·
Cc1ccc(C(=O)Nc2ccccc2C(=O)NCc2ccccc2)cc1,48*,23,44,15,4,47*,41*,4,·
Fc1ccc(NC(=S)Nc2cccc3ccccc23)cc1,24,21,52*,-11,10,43*,27,·,45*
O=C(CSc1n[nH]c(=O)[nH]c1=O)Nc1ccc(SC(F)F)cc1,-10,19,-1,·,·,-12,·,·,·
O=C(CN1CCOCC1)N/N=C/c1ccco1,5,14,3,-4,6,2,·,·,·
Cc1ccc(Nc2nc(=O)c3cccnc3s2)c(Br)c1,31,32,51*,·,2,47*,36*,·,50*
CCCCn1c(NCc2ccccn2)nc2ccccc21,-4,2,0,-14,6,8,·,·,·
CC(C)CC(=O)O/N=C1\C(=O)N(c2ccccc2)c2ccccc21,50*,20,54*,0,-9,63*,59*,74*,62*
N/C(Cc1ccc(Cl)cc1Cl)=N\OC(=O)c1ccccc1F,81*,4,65*,30,20,63*,14,88*,53*
CCC(=O)Oc1oc(-c2ccccc2)nc1C=Nc1ccccc1OC,40,-11,53*,5,16,50*,36*,·,70*
Nc1ncnc2c1ncn2C1OC(COP(=O)(O)O)C(O)C1O (configuration not stated),73*,21,81*,11,-1,85*,84*,60*,88*
Nc1ncnc2c1ncn2[C@@H]1O[C@H](COP(=O)(O)O)[C@@H](O)[C@H]1O,76*,10,84*,11,-3,87*,85*,66*,90*
CCCCCCNS(=O)(=O)c1ccc(Cl)s1,-1,32,56*,16,·,43*,26,·,47*
N#CC(c1cccc(Cl)c1)c1ccc2c(C(F)(F)F)cc(C(F)(F)F)nc2n1 (configuration not stated),75*,12,79*,24,95*,88*,70*,65*,72*
Cc1cc(C(F)(F)F)nc(SCCN2CCCCC2)c1C#N,-2,8,-6,10,1,-15,·,·,·
CCCc1[nH]nc2c1C(c1ccc(OC)cc1OC)C(C#N)=C(N)O2 (configuration not stated),47*,4,51*,2,1,44*,36*,37*,50*
COc1ccc(CS(=O)(=O)/C(Cl)=C(/Cl)C(=O)Nc2ccc(OC)nc2)cc1,52*,10,72*,-8,-4,73*,66*,58*,76*
Cc1cc(NC(=O)C2CC2)ncc1NC(=O)C12CC3CC(CC(C3)C1)C2,48*,16,48,14,4,54*,40*,-21,·
COc1ccc(-c2cc(C3CC3)nc(N)c2C#N)cc1,22,-7,24,12,9,27,·,·,·
N#CC(C#N)=c1ccc2c(c1)N1C3=C(CCCC3)CC3CCCCC31N=2 (configuration not stated),33,30,51*,53,12,44*,24,·,23
O=C(COC(=O)c1cc(=O)[nH]c(=O)[nH]1)NCc1ccccc1,-9,14,-3,21,0,-3,·,·,·
SMILES,TIM10 inh,NLRP3 yeast inh,tim23-1 inh,NALP1 inh,SKKanGAS inh,tim10-1 inh,tim10-1 confirm,TIM10 conf,tim23-1 conf
N#C/C(=C\c1cccc([N+](=O)[O-])c1)c1ccccn1,39,19,63*,6,14,56*,72*,·,56*
Cc1cc(/C=C2\SC(=S)NC2=O)c(C)n1-c1ccccc1,6,26,29,-2,41,24,·,·,·
Cc1cccc(NC(=O)C2CCN(C(=O)c3ccc(F)cc3)CC2)n1,-1,9,-2,·,-2,-5,·,·,·
COc1ccccc1N1CCN(C(=O)CSc2nnc(C)n2C2CC2)CC1,8,7,-2,·,·,-1,·,·,·
C=CCNC(=O)C1CCN(c2ccc(S(=O)(=O)N3CCOCC3)cc2[N+](=O)[O-])CC1,4,-3,2,18,3,1,·,·,·
N/C(=N\OC(=O)c1ccoc1)c1ccc(Br)cc1,71*,5,81*,2,-2,59*,54*,64*,84*
CC(C)[C@H](N[C@@H](C)c1ccccc1)c1c(O)ccc2ccccc12,22,24,50*,11,0,45*,35*,·,40*
Cc1nc2ccccc2c(=O)n1NC(=O)c1ccco1,0,14,10,7,·,0,·,·,·
O=Cc1cc2ccccc2nc1SCc1ccc(Cl)cc1,50*,14,78*,-12,51*,64*,55*,63*,64*
COc1ccc(-c2[nH]n(-c3ccc([N+](=O)[O-])cc3)c(=O)c2C=NCc2ccc(F)cc2)cc1,2,-6,9,16,8,4,·,·,·
COc1ccc(/C(N)=N/OC(=O)c2cc(-c3ccccc3)nc3ccccc23)cc1,82*,10,79*,12,2,67*,63*,75*,76*
COc1ccc(/C(C)=N/NC(=S)NCc2ccco2)cc1,33,7,51*,14,-13,41*,48*,·,54*
C[C@H](NS(=O)(=O)c1ccccc1)C(=O)OCC(=O)NC(=O)Nc1ccc2c(c1)OCCO2,-12,1,-8,24,4,-12,·,·,·
O=S(=O)(N[C@H](CO)Cc1ccccc1)c1ccc(Br)cc1F,-5,·,31,·,·,7,·,·,·
